# From PubChem BioAssay (NCATS)
# Inconclusive results are not listed. Activity calls are given as the source filed them. Calls come from the whole dose curve; as a rule, active = well fitted inhibition curve with a large enough effect; inconclusive = small, poorly fitted or top-dose-only effect; inactive = flat fitted curve, though single readings scatter.
# Assay: BET inhibitor-based combinations targeting novel dependencies in MECOM-rearranged (r) AML: AML-194 cell line (AID 2202237; note: nearly all actives have a fitted effect of over 40% in size;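 for viability (% of control): plate controls were vehicle wells for no effect and wells without cells for full effect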)
# Details: AML-194 (MECOM-r AML) viability, CellTiter-Glo, 48 h; series mostly up to 46 µM; viability (% of control): at the top concentration
# In short: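 Readout: CellTiter-Glo luminescence. Exposure: 48 h, 11 concentrations, 500 cells/well. Metric: AUC and within-line Z-AUC after DMSO/empty-well normalization.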
# Potency is the fitted concentration of half-maximal effect.
Compound,viability (% of control),Potency
OC(CCN1CCCCC1)(c1ccccc1)C1CC2C=CC1C2 (configuration not stated),103% (inactive),–
CCOC(=O)c1ncn2c1CN(C)C(=O)c1cc(F)ccc1-2,88.8% (inactive),–
O=c1c(O)c(-c2ccc(O)c(O)c2)oc2cc(O)cc(O)c12,114% (inactive),–
COc1ccc(CCN(C)CCCC(C#N)(c2ccc(OC)c(OC)c2)C(C)C)cc1OC (configuration not stated),91% (inactive),–
CCOC(=O)C(C)(C)Oc1ccc(Cl)cc1,103% (inactive),–
O=Nc1c(-c2c(O)[nH]c3cc(Br)ccc23)[nH]c2ccccc12,–,14.8 µM (active)
NC(=O)OCC(COC(N)=O)c1ccccc1,118% (inactive),–
CCC(C)N(C)C(=O)c1cc2ccccc2c(-c2ccccc2Cl)n1 (configuration not stated),91.3% (inactive),–
NC(CO)C(=O)NNCc1ccc(O)c(O)c1O (configuration not stated),97.1% (inactive),–
NC(=O)c1cccc(N)c1,107% (inactive),–
NC(=NCc1ccccc1)NC(=O)c1nc(Cl)c(N)nc1N,–,23.5 µM (active)
O=C(c1ccccc1)c1ccc2n1CCC2C(=O)O (configuration not stated),98% (inactive),–
